Consider six compounds from PubChem BioAssay (NCATS).

Test [1] can be described thus: AP1 Signaling Pathway (AID 357; active means well fitted curve in either direction with a large enough effect, not every such curve was filed as active;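 further: ME-180 reporter cells stimulated with EGF at its EC50 level; on the % scale 0 is the no-effect control and ±100 the full control effect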). Summed up:
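Modulation of EGF-driven AP-1 transcription was assessed with a beta-lactamase reporter in ME-180 cells. Compound and EC50 EGF were co-incubated 5 hours at 37 °C before 2.5-hour CCF4 loading at room temperature and dual-emission reading.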

In test [2] the target is Cytochrome P450 1A2 (Homo sapiens) (UniProt P05177). Nature of the test: p450-cyp1a2 (AID 410; calls by dose curve;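 further: -100% = full effect of reference inhibitor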). Summed up:
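Human CYP1A2 (20nM) demethylated Luciferin-ME at its Km (100uM) in 100mM KPO4. After 10 min compound preincubation, NADPH regeneration ran the reaction 60 min at room temperature. Luciferin was read by luminescence, normalized to 57 uM furafylline.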

Test [3] in a line: NFAT Signaling Pathway (AID 444; active means well fitted curve in either direction with a large enough effect, not every such curve was filed as active;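 further: carbachol stimulus at about its EC50 of 1 µM final; on the % scale 0 is the no-effect control and ±100 the full control effect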). The conditions noted are these: Jurkat NFAT-bla M1, carbachol, beta-lactamase ratio, 5 h; at 17.2 µM (top of the series) unless noted. Summed up:
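Jurkat cells with NFAT-driven β-lactamase reporter and co-expressed M1 receptor, stimulated with carbachol (final 1 uM, ~EC50), compound titration, 5 h at 37 °C. CCF4 loaded 1 h at RT; 460/530 nm ratio gave %activity and AC50.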

Test [4] in a line: Stat Signaling Pathway (AID 446; active means well fitted curve in either direction with a large enough effect, not every such curve was filed as active;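 further: ME-180 cervical cancer cells given 40 pM IL-6 alongside compound; SIE-controlled beta-lactamase reporter measured as 460/530 nm FRET emission ratio; on the % scale 0 is the no-effect control and ±100 the full control effect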). Summed up: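 Reporter line: ME-180 cervical carcinoma, SIE-beta-lactamase. Treatment: compound with 40 pM IL-6, 5 hrs, 37 C, in low-serum OPTI-MEM with 10 mM HEPES pH 7.3. Detection: 460/530 nm fluorescence.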
Test [5] has as its target Mitogen-activated protein kinase 10 (Mus musculus) (UniProt Q61831). Kind of test: JNK3 AlphaScreen Assay (AID 530; active means well fitted curve in either direction with a large enough effect, not every such curve was filed as active;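 further: kinase came from lysate of stimulated human HepG2 cells; signal reports phosphorylation of biotinylated GST-cJun 1-79 at Ser73 with 10 µM ATP; on the % scale 0 is the no-effect control and ±100 the full control effect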). Summed up: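 qHTS format: compounds tested as titrations against IL-1beta/TNF-alpha-activated HepG2 lysate JNK3 with biotin-GST-cJun substrate and 10 uM ATP at room temperature. Loss of anti-phospho-cJun AlphaScreen signal indicates inhibition.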
For orientation: Alpha assays give light when donor and acceptor beads are brought close together.

Test [6] can be described thus: qHTS Assay for Lipid Storage Modulators (AID 1519; calls by dose curve). Particulars: Drosophila S3 cells, BODIPY lipid droplet/cell ratio, laser cytometry, cells loaded with oleic acid; for activity change, negative = inhibition: at 25.7 µM (top of the series). Summed up:
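Cells seeded at 5,000 per well were treated with compounds over a concentration series and loaded with oleic acid (400 uM, as added). Lipid droplet fluorescence (488 nm excitation, 500-530 nm channel) was read by laser-scanning cytometry and normalized to 20 uM Triacsin C.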
(qHTS replaces the single test concentration by a dilution series.)

The target of test [7] is ATP-dependent 6-phosphofructokinase (Trypanosoma brucei brucei) (UniProt O15648). Nature of the test: qHTS Assay to Find Inhibitors of T. brucei phosphofructokinase: hit validation (AID 492961). Further: on the % scale 0 is the no-effect control and ±100 the full control effect. The essentials: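 Luminescence from ADP-Glo reports ADP generated as T. brucei PFK (1.25 nM) phosphorylates 0.5 mM fructose-6-phosphate using 0.1 mM ATP. Reactions ran 45 min at room temperature, pH 8.0.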
Chain of ATP-dependent 6-phosphofructokinase (Trypanosoma brucei brucei) (O15648 whole entry, looked up): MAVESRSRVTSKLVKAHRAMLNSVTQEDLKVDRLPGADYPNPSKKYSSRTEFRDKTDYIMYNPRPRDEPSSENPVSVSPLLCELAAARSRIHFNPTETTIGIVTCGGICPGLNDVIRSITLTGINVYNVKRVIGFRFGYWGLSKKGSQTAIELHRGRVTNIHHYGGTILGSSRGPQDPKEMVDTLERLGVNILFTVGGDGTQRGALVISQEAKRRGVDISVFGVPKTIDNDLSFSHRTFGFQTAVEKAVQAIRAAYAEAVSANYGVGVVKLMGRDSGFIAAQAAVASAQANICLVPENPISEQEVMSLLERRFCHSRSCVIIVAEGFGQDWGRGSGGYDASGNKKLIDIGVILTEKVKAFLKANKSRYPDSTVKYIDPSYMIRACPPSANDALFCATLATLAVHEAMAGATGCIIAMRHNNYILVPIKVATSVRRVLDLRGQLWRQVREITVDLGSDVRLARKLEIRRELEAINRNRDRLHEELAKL

The target in test [8] is Ubiquitin carboxyl-terminal hydrolase 1 (Homo sapiens) (UniProt O94782). Kind of test: Inhibitors of USP1/UAF1: Pilot qHTS (AID 504865).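 Further: rhodamine fluorescence freed from ubiquitin-rhodamine substrate followed over time; top concentration of the series differs between compounds; on the % scale 0 is the no-effect control and ±100 the full control effect; nearly all actives have a fitted effect of over 35% in size.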 The essentials: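 USP1/UAF1 complex (1nM) preincubated with compound 15 min at room temperature, then Ub-Rho substrate (150nM final) added. Fluorescence read kinetically at 480/540 nm, 6 reads every 60 seconds. Buffer: 50mM HEPES pH 7.8, 0.5mM EDTA, 0.1 mg/ml BSA, 1mM TCEP, 0.01% Tween-20.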
Chain of Ubiquitin carboxyl-terminal hydrolase 1 (Homo sapiens) (O94782 whole entry, looked up): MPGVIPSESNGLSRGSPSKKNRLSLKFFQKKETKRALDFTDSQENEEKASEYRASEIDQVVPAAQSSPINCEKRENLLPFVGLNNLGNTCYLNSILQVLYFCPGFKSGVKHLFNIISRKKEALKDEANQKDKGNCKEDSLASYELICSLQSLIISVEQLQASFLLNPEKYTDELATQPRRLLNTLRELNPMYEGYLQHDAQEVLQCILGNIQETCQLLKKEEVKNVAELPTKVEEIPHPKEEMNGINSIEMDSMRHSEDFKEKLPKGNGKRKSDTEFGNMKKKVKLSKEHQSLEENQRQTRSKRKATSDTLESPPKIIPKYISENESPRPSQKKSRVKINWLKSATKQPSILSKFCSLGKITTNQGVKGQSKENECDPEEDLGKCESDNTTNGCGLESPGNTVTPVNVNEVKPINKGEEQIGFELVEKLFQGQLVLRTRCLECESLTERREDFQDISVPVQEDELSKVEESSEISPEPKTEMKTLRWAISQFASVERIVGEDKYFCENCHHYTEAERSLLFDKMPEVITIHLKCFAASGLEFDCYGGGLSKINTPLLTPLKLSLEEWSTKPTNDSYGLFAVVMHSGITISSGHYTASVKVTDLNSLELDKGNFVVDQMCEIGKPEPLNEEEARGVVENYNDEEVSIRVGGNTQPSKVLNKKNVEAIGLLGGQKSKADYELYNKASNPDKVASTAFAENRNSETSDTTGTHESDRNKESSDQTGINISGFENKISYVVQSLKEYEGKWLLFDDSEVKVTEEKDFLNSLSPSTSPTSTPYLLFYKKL

In test [9] the target is Luciferin 4-monooxygenase (Photinus pyralis) (UniProt P08659). Kind of test: Biochemical firefly luciferase enzyme assay for NPC (AID 624030).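 Further: purified P. pyralis luciferase at 10 nM with luciferin and ATP substrate; 0% = DMSO and -100% = full luciferase inhibition by PTC124 control; nearly all actives have a fitted effect of over 70% in size.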 Summed up: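 Purified P. pyralis luciferase at 10 nM in 50 mM Tris Acetate (final), luminescence read within 5 minutes of enzyme addition to compounds. Activity normalised to PTC124 versus DMSO; concentration-response curves classed by r2, magnitude and activity.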
Chain of Luciferin 4-monooxygenase (Photinus pyralis) (P08659 whole entry, looked up): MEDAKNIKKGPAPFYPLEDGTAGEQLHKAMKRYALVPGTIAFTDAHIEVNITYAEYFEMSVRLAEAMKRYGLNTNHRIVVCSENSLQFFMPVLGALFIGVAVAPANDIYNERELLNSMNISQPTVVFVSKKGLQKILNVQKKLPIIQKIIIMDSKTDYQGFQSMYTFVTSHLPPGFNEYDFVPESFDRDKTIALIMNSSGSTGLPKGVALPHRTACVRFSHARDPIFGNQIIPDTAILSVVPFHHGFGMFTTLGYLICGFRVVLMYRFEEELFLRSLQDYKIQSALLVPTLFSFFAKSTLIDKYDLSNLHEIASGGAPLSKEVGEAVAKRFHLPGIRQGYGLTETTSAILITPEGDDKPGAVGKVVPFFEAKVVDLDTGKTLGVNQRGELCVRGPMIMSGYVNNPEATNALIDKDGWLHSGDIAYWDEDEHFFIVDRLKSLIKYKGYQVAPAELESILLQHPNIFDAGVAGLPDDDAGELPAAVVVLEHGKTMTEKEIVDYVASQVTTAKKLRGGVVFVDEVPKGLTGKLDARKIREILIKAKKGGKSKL

Test [10] in a line: qHTS profiling for inhibitors of Plasmodium falciparum proliferation (AID 504749). Further: potency means the concentration at half of the fitted maximal effect.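 On activity, negative = inhibition: 0% = DMSO vehicle and full inhibition = artemisinin control.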 On all read-outs here: nearly all actives have a fitted effect of over 60% in size. The conditions noted are these: P. falciparum in erythrocytes, SYBR Green DNA, 72 h; for activity, negative = inhibition: at 12.8 µM (top of the series). Summed up:
(§1)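 Readout was DNA-dye fluorescence from lysed cultures, ex 485/em 535 nm. Parasitized red cells had grown 72 h with compound; data scaled between 0.29 uM artemisinin and DMSO wells and corrected using vehicle-only plates.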

The next test deals with 3D7. The test is described as above. Particulars: P. falciparum in erythrocytes, SYBR Green DNA, 72 h; series mostly up to 12.8 µM. The essentials:
as §1

The subject of the next test is C2A. Described as above. Particulars: P. falciparum in erythrocytes, SYBR Green DNA, 72 h; series mostly up to 12.8 µM. Summed up: as §1
The next test relates to CP217. The test is described as above. Particulars: P. falciparum in erythrocytes, SYBR Green DNA, 72 h; series mostly up to 12.8 µM. Summed up: as §1
Another test relates to CP250. Described as above. The conditions noted are these: P. falciparum in erythrocytes, SYBR Green DNA, 72 h; series mostly up to 12.8 µM. Summed up: as §1
The test system of the next test is FAB9. The description is as above. The conditions noted are these: P. falciparum in erythrocytes, SYBR Green DNA, 72 h; series mostly up to 12.8 µM. The essentials: as §1
The next test deals with JCK. The test is described as above. Particulars: P. falciparum in erythrocytes, SYBR Green DNA, 72 h; series mostly up to 12.8 µM. Summed up: as §1
The next test concerns PC49. The description is as above. Particulars: P. falciparum in erythrocytes, SYBR Green DNA, 72 h; series mostly up to 12.8 µM. The essentials:
as §1

Test [11] concerns the target 3',5'-cyclic-AMP phosphodiesterase 4B (Homo sapiens) (UniProt Q07343). Kind of test: qHTS Assay for Inhibitors of PDE-IV (AID 607; active means well fitted activation curve with a large enough effect in the main read-out, with a control signal flat, not every such curve was filed as active; further: % of control where 0% means no effect). Summed up:
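Cell-based read-out of cAMP via a modified cyclic nucleotide-gated channel and membrane potential dye (535/590 nm) in HEK293 cells expressing PDE4 endogenously. Compounds tested up to 22.9 uM final; 100 uM RO 20-1724 reference.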

For test [12], the target named is Glucocorticoid receptor (Homo sapiens) (UniProt P04150). Nature of the test: GR-EFC Redistribution (AID 451; calls by dose curve; further: potency means the concentration at half of the fitted maximal effect). The conditions noted are these: CHO-K1 GR-EFC translocation, beta-gal luminescence, 2 h. The essentials: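 CHO-K1 cells expressing nuclear EA and GR-ED fragments of b-gal; compounds titrated up to 46 uM final, 2 h at 37 C. GR nuclear translocation read as complemented b-gal luminescence after 1 h RT detection.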
Chain of Glucocorticoid receptor (Homo sapiens) (P04150 whole entry, looked up, the tested form may be a part): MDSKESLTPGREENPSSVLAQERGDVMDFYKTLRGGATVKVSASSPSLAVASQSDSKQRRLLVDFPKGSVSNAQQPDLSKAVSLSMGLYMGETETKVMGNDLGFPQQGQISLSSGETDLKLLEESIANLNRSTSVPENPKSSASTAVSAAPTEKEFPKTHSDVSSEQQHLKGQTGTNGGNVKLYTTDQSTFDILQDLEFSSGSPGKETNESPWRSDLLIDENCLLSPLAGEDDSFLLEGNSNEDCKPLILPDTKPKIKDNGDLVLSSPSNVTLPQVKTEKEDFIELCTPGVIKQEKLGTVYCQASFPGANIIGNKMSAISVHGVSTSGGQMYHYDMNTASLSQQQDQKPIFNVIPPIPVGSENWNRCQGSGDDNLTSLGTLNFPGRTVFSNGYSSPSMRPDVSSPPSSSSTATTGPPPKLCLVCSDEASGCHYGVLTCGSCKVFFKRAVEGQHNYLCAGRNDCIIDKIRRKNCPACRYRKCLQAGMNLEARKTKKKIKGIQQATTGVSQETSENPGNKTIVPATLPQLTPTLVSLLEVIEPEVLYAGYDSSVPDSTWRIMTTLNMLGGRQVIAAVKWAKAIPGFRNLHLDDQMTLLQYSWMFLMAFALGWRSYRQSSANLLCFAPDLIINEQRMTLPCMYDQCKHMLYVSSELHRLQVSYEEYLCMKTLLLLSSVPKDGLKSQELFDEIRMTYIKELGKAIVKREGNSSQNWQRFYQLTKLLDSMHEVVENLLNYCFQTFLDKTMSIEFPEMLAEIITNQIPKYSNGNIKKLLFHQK

Setting [13] is: measured here: cell count channel max response.
Setting [14] is: measured here: lipid channel max response.

Records with an inconclusive call do not appear. Active and inactive are the calls of the source. Unless noted, the call rests on the fitted dose curve; in most records, active means well fitted curve in the direction sought with a large enough effect; inconclusive means small, poorly fitted or top-dose-only effect, or another doubt; inactive means no such curve, though single readings can be large; an effect the other way counts as inactive or inconclusive.

Chain of 3',5'-cyclic-AMP phosphodiesterase 4B (Homo sapiens) (Q07343 whole entry, looked up): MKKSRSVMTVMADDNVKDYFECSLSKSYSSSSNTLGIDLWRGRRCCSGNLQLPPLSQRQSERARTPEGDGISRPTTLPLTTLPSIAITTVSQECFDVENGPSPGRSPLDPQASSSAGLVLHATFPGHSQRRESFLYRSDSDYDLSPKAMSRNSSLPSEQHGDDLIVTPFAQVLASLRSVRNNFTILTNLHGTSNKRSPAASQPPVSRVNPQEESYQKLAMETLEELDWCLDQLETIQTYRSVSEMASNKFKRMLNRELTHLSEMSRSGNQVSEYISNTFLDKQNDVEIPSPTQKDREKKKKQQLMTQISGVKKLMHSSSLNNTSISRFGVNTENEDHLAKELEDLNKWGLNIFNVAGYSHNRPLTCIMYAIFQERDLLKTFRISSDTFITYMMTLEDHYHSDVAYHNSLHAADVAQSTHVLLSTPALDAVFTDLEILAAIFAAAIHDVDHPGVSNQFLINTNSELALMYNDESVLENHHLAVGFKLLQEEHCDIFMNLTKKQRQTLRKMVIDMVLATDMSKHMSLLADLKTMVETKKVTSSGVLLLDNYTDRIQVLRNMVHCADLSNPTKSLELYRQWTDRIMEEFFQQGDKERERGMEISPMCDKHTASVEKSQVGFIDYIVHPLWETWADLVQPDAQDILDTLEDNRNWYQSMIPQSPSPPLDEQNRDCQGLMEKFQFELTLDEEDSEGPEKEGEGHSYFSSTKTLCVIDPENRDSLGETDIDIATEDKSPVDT
Chain of Cytochrome P450 1A2 (Homo sapiens) (P05177 whole entry, looked up): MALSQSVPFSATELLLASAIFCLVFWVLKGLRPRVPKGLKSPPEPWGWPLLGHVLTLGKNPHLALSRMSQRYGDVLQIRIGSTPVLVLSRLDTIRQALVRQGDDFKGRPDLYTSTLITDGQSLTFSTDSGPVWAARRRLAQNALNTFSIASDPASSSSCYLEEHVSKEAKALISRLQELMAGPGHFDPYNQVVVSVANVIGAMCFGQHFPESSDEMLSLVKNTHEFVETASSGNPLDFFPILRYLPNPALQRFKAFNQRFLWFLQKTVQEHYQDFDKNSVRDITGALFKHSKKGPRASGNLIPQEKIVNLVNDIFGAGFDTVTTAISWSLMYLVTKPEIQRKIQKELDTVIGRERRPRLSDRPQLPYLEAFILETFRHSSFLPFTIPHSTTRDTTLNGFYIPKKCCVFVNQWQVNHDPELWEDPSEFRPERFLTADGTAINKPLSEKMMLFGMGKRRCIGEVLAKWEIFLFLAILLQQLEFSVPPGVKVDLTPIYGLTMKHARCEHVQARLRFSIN

Consider `C[C@H](C(=O)O)c1cccc(Oc2ccccc2)c1`, for which the compound was classed as inactive in test [1], in [4] and in [7]. Further, the Potency entry (in [2]; in test [5]; in test [8]; in [9]; with 3D7; with C2A) was “inactive” throughout. Further, the Potency result with CP217, with CP250, in the test with FAB9, in the test on JCK and in the test on PC49 was “inactive” each time. Further, the results for the activity change, negative = inhibition in test [3] and in [6] were 4.26% (inactive) and 0.849% (inactive), respectively. The values for the max response in test [6] (setting [13]) and in test [6] (setting [14]) were 0.75% and -2.59%, respectively. Further, the activity, negative = inhibition in test [10] (parasite line A) was 2.84% (inactive); in test [10] (parasite line B) it was 14.9% (inactive).

Consider `CC1(C)O[C@H]2C[C@@H]3[C@H]4CCC5=CC(=O)CC[C@@]5(C)[C@]4(F)[C@@H](O)C[C@@]3(C)[C@@]2(C(=O)CCl)O1`, for which the compound was classed as inactive in test [1], in [4], in test [11] and in [7]. Further, the Potency result (in test [2]; in test [5]; in test [9]; in the test on FAB9; in the test with PC49) was “inactive” throughout. For the same compound, the activity change, negative = inhibition in test [3] was 17.6% (inactive); in test [6], -3.97% (inactive). The max response in test [6] (setting [13]) was -11.4%; in [6] (setting [14]), -17.1%. Moreover, the Potency is 1.58 µM (active) in test [10] (parasite line B), 3.98 µM (active) with 3D7, 2.24 µM (active) in the test on CP217 and 3.98 µM (active) in the test with CP250.

In the case of `CC(=O)OCC(=O)[C@@]1(O)CC[C@@H]2[C@H]3CCC4=CC(=O)CC[C@]4(C)[C@]3(F)[C@@H](O)C[C@@]21C`, the outcome in test [1], in test [4] and in test [11] was inactive. The Potency result in test [2], in test [5] and in test [8] was “inactive” throughout. Further, the activity change, negative = inhibition was -9.54% (inactive) in [3] and 0.165% (inactive) in test [6]. Besides, the max response is 9.04% in test [6] (setting [13]) and 9.02% in test [6] (setting [14]).

For the compound `CC(C)(C)CC(C)(C)c1ccc(OCOCCOCCO)c(Cc2cc(C(C)(C)CC(C)(C)C)cc(Cc3cc(C(C)(C)CC(C)(C)C)ccc3OCOCCOCCO)c2OCOCCOCCO)c1`, the result in [1], in test [4] and in test [11] was inactive. Besides, the Potency result in [2] and in [5] was “inactive” throughout. Further, the results for the activity change, negative = inhibition in test [3] and in test [6] were -20.3% (inactive) and -6.93% (inactive), respectively. In addition, the Potency in [12] is > 20.6 µM (inactive). Further, the max response in test [6] (setting [13]) is -10.1%; in [6] (setting [14]) it was -15.2%.

On to `C[C@@H]1Cc2ccccc2N1NC(=O)c1ccc(Cl)c(S(N)=O)c1` (stereo partly drawn), for which the compound was called inactive in [1], in [4], in test [11] and in [7]. The Potency result (in [2]; in [5]; in test [8]; in test [9]; in the test on 3D7; with C2A) was “inactive” throughout. Besides, the Potency entry with CP217, in the test with CP250, in the test on FAB9, with JCK and in the test with PC49 was “inactive” in each case. Besides, the values for the activity change, negative = inhibition in test [3] and in [6] were 6.1% (inactive) and -0.666% (inactive), respectively. Besides, the max response in test [6] (setting [13]) was found to be 8.03%; in [6] (setting [14]) it was 7.13%. In addition, the activity, negative = inhibition in test [10] (parasite line A) was 15.9% (inactive); in test [10] (parasite line B), 17.7% (inactive).

For the compound `C=CC1=C(C(=O)O)N2C(=O)[C@@H](NC(=O)/C(=N\OCC(=O)O)c3csc(N)n3)[C@@H]2SC1`, the result in [1], in test [4] and in [11] was inactive. Besides, the Potency entry (in test [2]; in test [5]; in test [8]; in test [9]; in the test with 3D7; with C2A) was “inactive” each time. Also, the Potency result with CP217, in the test with CP250, in the test with FAB9, with JCK and in the test on PC49 was “inactive” throughout. The results for the activity change, negative = inhibition in [3] and in test [6] were -1.88% (inactive) and 0.264% (inactive), respectively. Further, the max response stood at 6.88% in test [6] (setting [13]) and 9.17% in [6] (setting [14]). The activity, negative = inhibition was -8.61% (inactive) in [10] (parasite line A) and -5.96% (inactive) in test [10] (parasite line B).
